This is an account of results in the supplement of paper PMC11060735.

Hit rate of the full screen: of about 1,800 compounds, about 50 (3%) showed activity. This excerpt belongs to a sample that is enriched for actives. Values without a mark were called inactive.

The experiment relates to mouse p16Ink4a+/- lung fibroblasts (INKBRITE, bleomycin-injured). In words: percentage of GFP+ (p16Ink4a+) fibroblasts among all cells in well; higher = less depletion of p16Ink4a+ cells, active = 20 or less. The conditions noted are these: 1 µM; 3 days.
Regarding `CC[C@@H]1[C@@H](C)O[C@@](O)([C@@H](C)[C@H](O)[C@H](C)[C@H]2OC(=O)/C=C/C=C/[C@H](C)[C@H]([C@@H](C)[C@@H](O)[C@H](C)[C@@]3(O)C[C@@H](O[C@H]4C[C@H](O)[C@H](O)[C@H](C)O4)[C@H](CC)[C@@H](C)O3)OC(=O)/C=C/C=C/[C@H]2C)C[C@H]1O[C@H]1C[C@H](O)[C@H](O)[C@H](C)O1` [Elaiophylin], the “percentage of GFP+” value is 11.1% (active).

As to `CC(C)[C@]12O[C@H]1[C@@H]1O[C@]13[C@]1(O[C@H]1C[C@H]1C4=C(CC[C@@]13C)C(=O)OC4)[C@@H]2O` [Triptolide], the “percentage of GFP+” value is 4.17% (active).

As to `CO[C@H]1CCC(O[C@H]2C[C@H]([C@]3(C)CC[C@]4(C[C@H](O)[C@@H](C)[C@@H]([C@@H](C)/C=C(\C)C(=O)[C@H](C)C[C@H](C)C(=O)O)O4)O3)O[C@]3(O[C@@H]([C@H]4O[C@@](O)(CO)[C@H](C)C[C@@H]4C)C[C@@H]3C)[C@@H]2C)O[C@@H]1C` (stereo not given in full) [Nanchangmycin], the “percentage of GFP+” value is 18.5% (active).

For the molecule `C=CC[C@]1(O)CC[C@H]2[C@@H]3CCC4=CC(=O)CCC4=C3C=C[C@@]21C` [Altrenogest], the “percentage of GFP+” value was 48.5%.

With `CN1c2ccccc2C(NCCCCCCC(=O)O)c2ccc(Cl)cc2S1(=O)=O` (stereo not given) [Tianeptine], the “percentage of GFP+” value is 29.5%.

Consider `CN1CCC(c2c[nH]c3ccc(O)cc23)CC1`, for which the “percentage of GFP+” value is 45.6%.

As to `C[C@](O)(COc1ccc(C#N)cc1)C(=O)Nc1ccc(C#N)c(C(F)(F)F)c1`, the “percentage of GFP+” value was 43.3%.

For `O=P1(NCCCl)OCCCN1CCCl` (stereo not given) [Ifosfamide], the “percentage of GFP+” value was 45.7%.

`CCCN1C[C@H](CSC)C[C@@H]2c3cccc4[nH]cc(c34)C[C@H]21` [Pergolide]: the “percentage of GFP+” value is 54.5%.

In the case of `CCC1=C[C@@H]2CN3CCc4c([nH]c5ccccc45)[C@@](C(=O)OC)(C2)[C@@H]13` [Catharanthine], the “percentage of GFP+” value is 47.9%.

On to `Cc1ccccc1-n1c(Cn2ncc3c(N)ncnc32)nc2cccc(C)c2c1=O`, for which the “percentage of GFP+” value was 38.7%.

As to `O=[N+]([O-])c1ncc[nH]1` [Azomycin], the “percentage of GFP+” value was 43.5%.

On to `CN1CCN(c2nc3ccccc3nc2Cl)CC1`, for which the “percentage of GFP+” value is 42.1%.

For the molecule `CCC1(C)CC(=O)NC(=O)C1` [Bemegride], the “percentage of GFP+” value was 48.1%.

For the molecule `Cc1cc(C(=O)CN2CCCC2)c(C)n1-c1ccc(F)cc1`, the “percentage of GFP+” value was 51.3%.
